Screens as filed in PubChem.
IL-1B inflam inh = blocks inflammasome-driven IL-1 beta release; THP-1 LPS/ATP IL-1B secretion, AlphaLISA, 16 h; hits give low values; activity change, % at 57.5 µM; 4.7% of 360,000 active; AID 743279; in the data active = activity change below about -50%; inconclusive = mostly about -30% to -49%
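THP-1 cells pretreated 1 hr with compounds (up to 57.5 uM final), then stimulated with LPS (250 ng/mL final) plus ATP (1.25 mM final); secreted IL-1B measured by AlphaLISA after 16 hr, decreased signal indicating inhibition.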
HT1080NT lethal = kills 2HG-producing HT-1080-NT fibrosarcoma cells; AID 686970; HT-1080-NT fibrosarcoma viability, CellTiter-Glo ATP luminescence, 48 h; 1.6% of 360,000 active; Potency, µM (highest dose often 46.1 µM), inactives show at the top dose activity, negative = less viability, most hits filed as cytotoxic;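 also: NT is the 2HG producing partner of a matched IDH1 knockdown line; potency is read from the fitted curve at half-maximal effect; 0% = DMSO-treated cells and -100% = media-only wells without cells; nearly all actives have a fitted effect of over 55% in size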
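HT-1080-NT fibrosarcoma cells (2HG-overproducing), 750 cells/well in RPMI with 5% FBS, dosed after 2 h and incubated 48 h at 37C. CellTiter-Glo luminescence normalized to DMSO and no-cell wells; concentration-response curves fitted and classed.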
HT1080 IDH1KD tx = kills HT-1080 cells with IDH1 knockdown | HT-1080 IDH1 knockdown viability, ATP luminescence, 48 h | Potency, µM (top dose mostly 46.1 µM), inactives show top-dose activity, negative = toxicity, most hits filed as cytotoxic | 2% of 360,000 active;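 also: potency is read from the fitted curve at half-maximal effect; 0% = DMSO wells and -100% = cell-free medium wells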
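HT-1080-IDH1KD cells (IDH1 knocked down), 750/well in RPMI with 5% FBS, treated with compound 48 h at 37 degrees C. Viability by CellTiter-Glo luminescence, normalised to DMSO and no-cell wells; concentration-response curves classed.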
DT40 TDP1 no CPT = qHTS for Inhibitors of human tyrosyl-DNA phosphodiesterase 1 (TDP1): qHTS in cells in absence of CPT. 15% of 420,000 active. Potency, µM (highest dose often 46.2 µM), without a hit: at the highest dose activity change, negative = growth inhibition, hits mostly inhibitors. AID 686978, 2013. DT40 Tdp1-/- hTDP1 cells, no CPT, ATP luminescence, 48 h; also: potency is read from the fitted curve at half-maximal effect; nearly all actives have a fitted effect of over 55% in size
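Chicken DT40 Tdp1-/- cells complemented with human TDP1, screened without camptothecin (DMSO vehicle only), 400 cells/well. Compounds pin-transferred, cells incubated at 37 °C for at least 48 hr. Growth read as ATP-dependent luminescence (CellTiter-Glo, 30 min at RT).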
DT40 TDP1 CPT = DT40-hTDP1 cell growth loss with CPT | chicken DT40 Tdp1-/-;hTDP1 cells + 20 nM CPT, ATP luminescence, 48 h | Potency, µM (top dose mostly 46.2 µM), for the others: top-dose activity change, negative = growth inhibition, hits mostly inhibitors | 12% of 420,000 active; also: potency is read from the fitted curve at half-maximal effect; nearly all actives have a fitted effect of over 55% in size
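Cell growth measured by CellTiter-Glo luminescence after a minimum 48 h, 37 C compound exposure with 20 nM CPT in Tdp1-knockout DT40 cells stably expressing hTDP1, seeded 400/well; qHTS titration format.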
An asterisk follows results filed as active; ? = inconclusive; nt = not tested or not shown; [ ] = dose if it differs, or a comment. This is a sample that favours compounds with a hit; in the whole collection about 19% have one here. Unless noted, calls follow the shape of the dose curve; as a rule, active = well fitted curve in the direction sought with a large enough effect; inconclusive = small, poorly fitted or top-dose-only effect, or another doubt; inactive = no such curve, though single readings can be large; an effect the other way counts as inactive or inconclusive. Unless noted, % is scaled to controls: 0 for no effect and ±100 for the full control effect.

SMILES	IL-1B inflam inh	HT1080NT lethal	HT1080 IDH1KD tx	DT40 TDP1 no CPT	DT40 TDP1 CPT
COC(=O)N1CCC2(CCN(C(=O)Nc3cccc(F)c3)CC2)CC1	nt	nt	nt	?	-21%
CCCCCC[n+]1ccccc1/C=C/c1ccc(N(C)C)cc1	?	7.3µM*	1.2µM*	0.052µM*	0.058µM*
Cc1ccccc1C(=O)NCCOc1ccccc1Cl	-5	0%	-12%	-2%	11%
Cc1ccc(SC(C)c2nc(-c3cccnc3)no2)cc1 (centres undefined)	34	0%	-7%	-6%	-26%
CCc1ccc(-n2c(=O)c3c4c(sc3n(CC(=O)c3ccc(Cl)cc3)c2=O)CCC4)cc1	nt	nt	nt	2.6µM*	2.6µM*
CC(=O)c1c(C(C)=O)c(C)n(Cc2ccc(Cl)cc2)c1C	-10	-16%	?	18µM*	16µM*
COC(=O)[C@@]12C[C@@H](CC(=O)N3CCN(C(=O)c4ccco4)CC3)C(=O)N(Cc3ccc4c(c3)OCO4)C1=CCC(C)(C)C2	?	-22%	-10%	21µM*	18µM*
CCOC(=O)CN1C(c2ccc(O)cc2)Nc2ccc(Br)cc2C1c1ccccc1 (centres undefined)	-102*	16µM*	?	?	15µM*
CNC(=O)CC1C(=O)N(c2ccc(Cl)cc2)C(=S)N1CCc1ccc(OC)c(OC)c1 (centres undefined)	-50*	-29%	-21%	9.2µM*	?
Cc1cc(C)cc(OCC(=O)Nc2cccc(-c3nc4ncccc4o3)c2)c1	?	11%	11%	21µM*	23µM*
CC(=O)N(C1=C(Cl)C(=O)c2ccccc2C1=O)C1CCCCC1	-97*	4.1µM*	2.9µM*	0.52µM*	0.46µM*
CC(CC(O)C1OC1(C)C)C1CCC2(C)C3=CCC4C(C)(C)C(=O)CCC4(C)C3CC[C@@]12C (some centres undefined)	nt	nt	nt	7.3µM*	5.2µM*
COC(=O)c1ccccc1NC1c2ccccc2C(=O)N1c1cccnc1 (centres undefined)	-12	-7%	-3%	?	15µM*
COc1cccc(NC(=O)COc2ccc(Br)c(C)c2)c1	-3	6%	2%	-9%	-4%
COc1ccccc1-n1c(=O)c2c3c(sc2n(Cc2ccccc2F)c1=O)CN(C(C)=O)CC3	nt	nt	nt	-9%	-22%
Cc1ccc(-n2c(Cc3ccccc3)nnc2SCc2nc(-c3cccs3)no2)cc1C	nt	nt	nt	23µM*	?
Cc1nc(C)c(/C(O)=C/c2nc3ccccc3oc2=O)s1	0	9%	5%	10µM*	8.2µM*
CN1CCN(C2Cc3ccccc3Sc3cc(C(F)(F)F)ccc32)CC1 (centres undefined)	-98*	16µM*	21µM*	16µM*	?
Cc1ccc(Cc2nc3ccccc3n2C(CCc2ccccc2)c2nc3ccccc3[nH]2)cc1 (centres undefined)	-69*	-5%	-2%	18µM*	?
COc1ccc(CCNC(=O)C(=O)c2cn(CC(=O)N3CCCC3)c3ccccc23)cc1	-9	-4%	1%	21µM*	-13%
CCc1nnc(NC(=O)c2nc(SCc3ccccc3F)ncc2Cl)s1	nt	nt	nt	8%	-16%
CCOn1c(=O)c[n+]([O-])c2ccccc21	21	20%	0%	-1%	-15%
CCOc1ccccc1NC(=O)c1sc(-n2nc(C)c(CCC(C)C)c2C)nc1C	nt	nt	nt	-17%	-12%
COCCNC(=O)c1cc2c(c(-c3cccc(C#Cc4ccc(OC)c(OC)c4)c3)n1)[C@H](CCO)N(S(=O)C(C)(C)C)C2 (some centres undefined)	-20	?	?	?	?
COc1ccc(OC)c(-c2csc(NC(=O)C3=NN(c4ccccc4)C(=O)CC3)n2)c1	52	-14%	-16%	21µM*	-23%
SMILES	IL-1B inflam inh	HT1080NT lethal	HT1080 IDH1KD tx	DT40 TDP1 no CPT	DT40 TDP1 CPT
CN(C)C(=O)C1CCC(=O)N1Cc1cccs1 (centres undefined)	6	11%	13%	7%	-4%
COC(=O)c1ccc(C)c(-n2c(=O)n(Cc3ccccc3)c(=O)c3[nH]cnc32)c1	33	-5%	-3%	21µM*	?
O=C(Nc1cccc2cccnc12)c1ccc(F)cc1	nt	nt	nt	?	-27%
CC(Nc1ccc(F)cc1F)C(=O)NC(=O)NC1CCCCC1 (centres undefined)	32	-3%	0%	-36%	-1%
CCOC(=O)c1ccc(S(=O)(=O)N2CCN(c3nc(-c4ccccc4)nc4ccccc34)CC2)cc1	nt	nt	nt	-5%	20%
CC(C)n1nccc1N(Cc1ccc(Br)cc1)S(=O)(=O)c1ccccc1	?	?	?	?	23µM*
Cc1ccc(CCNc2nc3c(S(=O)(=O)c4ccc(C)cc4)nnn3c3ccsc23)cc1	nt	nt	nt	-26%	-16%
Cc1nc(SCC(=O)NC2CC2)c2c(C)c(C)sc2n1	4	-5%	-4%	?	?
COc1ccc(-c2noc(-c3cccnc3N3CCN(c4ccc(OC)cc4)CC3)n2)cc1	nt	nt	nt	8.2µM*	15µM*
OCCCNCc1ccc(-c2ccccc2)cc1	-12	-27%	-8%	-8%	-1%
COc1ccc(N2CCN(CCCNC(=O)C3CCC(CNc4nc(=S)[nH]c5ccccc45)CC3)CC2)cc1 (centres undefined)	-7	-13%	-11%	23µM*	?
CC1(C)O[C@@H]2[C@H](O1)[C@@H](CO)O[C@H]2n1cnc2c(=O)[nH]cnc21	-6	?	15%	-5%	29µM*
COc1ccc(C(=O)N2CCC3(CCCN(Cc4cc(C(F)(F)F)cc(C(F)(F)F)c4)C3)CC2)cc1	nt	nt	nt	?	21µM*
Cc1cc2c(cc1S(=O)(=O)C(C)CC(=O)NCc1ccco1)OCC(=O)N2 (centres undefined)	15	7%	7%	22%	-4%
